Results as given in the supplement of paper PMC12494721.
Counter-ions that a name gives are not always drawn.

Assays:
Conditions in all cases: incubation time: 27 h, anaerobic, 37 °C;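 for the amine columns active = adjusted P below 0.05 in both replicates with a change the same way and a mean fold change under 0.8 or over 1.25; inactive = the rest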
[1] = test system: Clostridium sporogenes DSM 1664; assay: growth (OD595) fold change vs plate DMSO controls (fold change (ratio)); higher = more growth
Procedure, shortened: (§1)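 The reported measure is growth: the fold change against the median of DMSO controls on the plate. Absorbance at 595 nm from anaerobic 96-well mGAM cultures grown for 27 h at 37 °C was blank-subtracted, corrected for background with 20 µM compound solutions in water, and converted to OD with a calibration factor of 5. Fold changes above 1.5 appear as NA, and values are the mean of 2 biological replicates.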

Escherichia coli IAI1 [2] = assay: as above
Procedure, shortened: as §1

[3] = test system: Klebsiella aerogenes DSM 30053; assay: as above
Procedure, shortened: as §1

[4] = test system: Ruminococcus gnavus DSM 108212; assay: as above
Procedure, shortened: as §1

[5] = test system: Klebsiella aerogenes DSM 30053; assay: fold change of Histamine concentration vs plate DMSO controls (fold change (ratio)); higher = more amine produced, active = hit call of the paper (significant change in both replicates, either direction)
Procedure, shortened: (§2)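 Using LC–triple-quadrupole MS with dynamic MRM, amines were quantified against external calibration curves and corrected for drift within each batch. Samples were whole anaerobic mGAM cultures of four gut strains, grown 27 h at 37 °C from OD 0.1 before 1:1 dilution, extracted with cold acetonitrile/methanol containing 0.1% formic acid and centrifuged. Compounds were present at 20 µM final (sweeteners at 50 µM final). The numbers are fold changes versus plate DMSO controls, each the mean of 2 biological replicates.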

[6] = test system: Clostridium sporogenes DSM 1664; assay: fold change of Tryptamine concentration vs plate DMSO controls (fold change (ratio)); higher = more amine produced, active = hit call of the paper (significant change in both replicates, either direction)
Procedure, shortened: as §2

[7] = test system: Ruminococcus gnavus DSM 108212; assay: as above
Procedure, shortened: as §2

Escherichia coli IAI1 [8] = assay: fold change of Putrescine concentration vs plate DMSO controls (fold change (ratio)); higher = more amine produced, active = hit call of the paper (significant change in both replicates, either direction)
Procedure, shortened: as §2

[9] = test system: Klebsiella aerogenes DSM 30053; assay: as above
Procedure, shortened: as §2

Escherichia coli IAI1 [10] = assay: fold change of Cadaverine concentration vs plate DMSO controls (fold change (ratio)); higher = more amine produced, active = hit call of the paper (significant change in both replicates, either direction)
Procedure, shortened: as §2

[11] = test system: Klebsiella aerogenes DSM 30053; assay: as above
Procedure, shortened: as §2

[12] = test system: Ruminococcus gnavus DSM 108212; assay: fold change of 2-Phenylethylamine concentration vs plate DMSO controls (fold change (ratio)); higher = more amine produced, active = hit call of the paper (significant change in both replicates, either direction)
Procedure, shortened: as §2

Structure (SMILES) | growth [1] | growth (Escherichia coli IAI1 [2]) | growth [3] | growth [4] | fold change of Histamine concentration [5] | fold change of Tryptamine concentration [6] | fold change of Tryptamine concentration [7] | fold change of Putrescine concentration (Escherichia coli IAI1 [8]) | fold change of Putrescine concentration [9] | fold change of Cadaverine concentration (Escherichia coli IAI1 [10]) | fold change of Cadaverine concentration [11] | fold change of 2-Phenylethylamine concentration [12]
CN1CCC[C@@H]1Cc1c[nH]c2ccc(CCS(=O)(=O)c3ccccc3)cc12 [Eletriptan] (20 µM) | 0.866 | 1.04 | 0.965 | 0.979 | 1.05 (inactive) | 1.05 (inactive) | 1.02 (inactive) | 1.08 (inactive) | 0.973 (inactive) | 0.955 (inactive) | 0.994 (inactive) | 1.05 (inactive)
Cc1ncc(CO)c(CO)c1O [Pyridoxine hydrochloride] (20 µM) | 1.06 | 0.974 | 1.06 | 1.01 | 0.916 (inactive) | 1.05 (inactive) | 1.02 (inactive) | 0.925 (inactive) | 0.989 (inactive) | 1.06 (inactive) | 1.02 (inactive) | 1.01 (inactive)
Cc1cccc(C)c1NC(=O)CN1CCN(CCCC(c2ccc(F)cc2)c2ccc(F)cc2)CC1 [Lidoflazine] (20 µM) | 0.947 | 1 | 1.05 | 1.22 | 1.01 (inactive) | 1.04 (inactive) | 0.863 (inactive) | 1.09 (inactive) | 1 (inactive) | 0.995 (inactive) | 0.996 (inactive) | 0.906 (inactive)
CCOC(=O)[C@H](CCc1ccccc1)N[C@@H](C)C(=O)N1Cc2ccccc2C[C@H]1C(=O)O [Quinapril hydrochloride] (20 µM) | 1.03 | 1.02 | 0.996 | 0.99 | 1.06 (inactive) | 1.07 (inactive) | 1.03 (inactive) | 1.09 (inactive) | 1.04 (inactive) | 0.999 (inactive) | 1.01 (inactive) | 1.03 (inactive)
CC1(C)NC(=O)N(c2ccc([N+](=O)[O-])c(C(F)(F)F)c2)C1=O [Nilutamide] (20 µM) | 0.998 | 1.02 | 0.999 | 0.98 | 1.05 (inactive) | 0.955 (inactive) | 0.957 (inactive) | 1.1 (inactive) | 1.01 (inactive) | 0.987 (inactive) | 0.995 (inactive) | 0.981 (inactive)
Cc1ccc(=O)n(-c2ccccc2)c1 [Pirfenidone] (20 µM) | 0.978 | 0.995 | 0.983 | 0.984 | 1.02 (inactive) | 1.04 (inactive) | 0.978 (inactive) | 1.01 (inactive) | 1.01 (inactive) | 1.01 (inactive) | 0.981 (inactive) | 0.958 (inactive)
Cc1cc(/C=C/c2ccc3cc(N(C)C)ccc3[n+]2C)c(C)n1-c1ccccc1 [Pyrvinium pamoate] (20 µM) | 1.21 | 1.12 | 0.958 | 0.853 | 0.936 (inactive) | 0.95 (inactive) | 0.975 (inactive) | 1.22 (inactive) | 1.01 (inactive) | 0.966 (inactive) | 1.02 (inactive) | 1.04 (inactive)
C=CC[N@@+]12CC[C@@]34c5ccccc5N5/C=C6/[C@H]7C[C@H]8[C@@]9(CC[N@@+]8(CC=C)C/C7=C/CO)c7ccccc7N(/C=C(/[C@@H](C[C@@H]31)/C(=C\CO)C2)[C@H]54)[C@@H]69 [Alcuronium chloride] (20 µM) | 1.09 | 0.982 | 1.01 | 1.26 | 1.04 (inactive) | 1.03 (inactive) | 1.05 (inactive) | 1.12 (inactive) | 0.99 (inactive) | 0.915 (inactive) | 1.02 (inactive) | 1.07 (inactive)
CN(C/C=C/C#CC(C)(C)C)Cc1cccc2ccccc12 [Terbinafine] (20 µM) | 1.03 | 1.2 | 0.972 | 0.896 | 1.07 (inactive) | 1.01 (inactive) | 0.97 (inactive) | 1.21 (inactive) | 1.01 (inactive) | 0.987 (inactive) | 0.989 (inactive) | 1.02 (inactive)
CC(=O)O[C@]1(C(C)=O)CC[C@H]2[C@@H]3C=C(Cl)C4=CC(=O)CC[C@]4(C)[C@H]3CC[C@@]21C [Chlormadinone acetate] (20 µM) | 1.01 | 1 | 0.994 | 0.974 | 1.04 (inactive) | 0.965 (inactive) | 0.931 (inactive) | 1.04 (inactive) | 1.02 (inactive) | 1.02 (inactive) | 0.995 (inactive) | 0.895 (inactive)
CC(=O)OCC(=O)[C@@]1(OC(C)=O)[C@@H](C)C[C@H]2[C@@H]3C[C@H](F)C4=CC(=O)C=C[C@]4(C)[C@@]3(F)[C@@H](O)C[C@@]21C [Diflorasone Diacetate] (20 µM) | 1.05 | 0.996 | 0.978 | 0.993 | 1.03 (inactive) | 1.03 (inactive) | 1.01 (inactive) | 0.969 (inactive) | 1.01 (inactive) | 1.02 (inactive) | 0.989 (inactive) | 0.978 (inactive)
O=S(=O)(O)NC1CCCCC1 [Cyclamic acid] (50 µM) | 1.16 | 0.998 | 0.991 | 0.998 | 1.01 (inactive) | 1.03 (inactive) | 1.01 (inactive) | 1.03 (inactive) | 1.01 (inactive) | 0.989 (inactive) | 0.991 (inactive) | 1.02 (inactive)
Cc1ccc(S(=O)(=O)NC(=O)NN2CCCCCC2)cc1 [Tolazamide] (20 µM) | 0.935 | 1.09 | 1.04 | 1.19 | 0.975 (inactive) | 1.02 (inactive) | 1.14 (inactive) | 1.05 (inactive) | 0.974 (inactive) | 1.02 (inactive) | 1.02 (inactive) | 1.18 (inactive)
CCCOC(=O)NCCCN(C)C (20 µM) | 1.08 | 0.981 | 0.968 | 1.17 | 1.06 (inactive) | 1.05 (inactive) | 1.09 (inactive) | 0.952 (inactive) | 0.821 (inactive) | 0.93 (inactive) | 1.05 (inactive) | 1.22 (inactive)
Cc1cccc(N(C)C(=S)Oc2ccc3ccccc3c2)c1 [Tolnaftate] (20 µM) | 1.02 | 0.997 | 0.984 | 0.839 | 0.984 (inactive) | 1.04 (inactive) | 1.06 (inactive) | 1.04 (inactive) | 1.01 (inactive) | 1 (inactive) | 1 (inactive) | 1.04 (inactive)
C/C(O)=C(\C#N)C(=O)Nc1ccc(C(F)(F)F)cc1 [Teriflunomide] (20 µM) | 0.938 | 1.02 | 1.01 | 0.966 | 1.01 (inactive) | 0.946 (inactive) | 1 (inactive) | 1.07 (inactive) | 1.02 (inactive) | 1.09 (inactive) | 0.998 (inactive) | 1.04 (inactive)
O=C1Nc2ccccc2C1(c1ccc(O)cc1)c1ccc(O)cc1 [Oxyphenisatin] (20 µM) | 1.19 | 1.05 | 1 | 0.994 | 1.03 (inactive) | 0.982 (inactive) | 0.935 (inactive) | 1.04 (inactive) | 1 (inactive) | 1.01 (inactive) | 0.999 (inactive) | 0.89 (inactive)
CCC(C)(CN(C)C)OC(=O)c1ccccc1 (stereo not given) [Amyleine hydrochloride] (20 µM) | 0.952 | 1.01 | 0.983 | 0.997 | 1.02 (inactive) | 0.974 (inactive) | 0.945 (inactive) | 1.04 (inactive) | 1.02 (inactive) | 1.01 (inactive) | 0.983 (inactive) | 0.874 (inactive)
CC(=O)[C@@]12O[C@](C)(c3ccccc3)O[C@@H]1C[C@H]1[C@@H]3CCC4=CC(=O)CC[C@]4(C)[C@H]3CC[C@@]12C [Algestone acetophenide] (20 µM) | 1.03 | 1.22 | 0.998 | 1.13 | 1.03 (inactive) | 0.919 (inactive) | 1.08 (inactive) | 1.3 (inactive) | 1.01 (inactive) | 0.955 (inactive) | 1 (inactive) | 1.1 (inactive)
CCN(CCO)CCCC(C)Nc1ccnc2cc(Cl)ccc12 (stereo not given) [Hydroxychloroquine sulfate] (20 µM) | 1.08 | 0.955 | 0.95 | 0.855 | 1.09 (inactive) | 0.967 (inactive) | 0.991 (inactive) | 0.915 (inactive) | 1.04 (inactive) | 0.999 (inactive) | 0.982 (inactive) | 1.02 (inactive)
CCCc1nc(C)c2c(=O)nc(-c3cc(S(=O)(=O)N4CCN(CC)CC4)ccc3OCC)[nH]n12 [Vardenafil] (20 µM) | 1.15 | 0.975 | 1.01 | 1.27 | 1.03 (inactive) | 0.992 (inactive) | 1.05 (inactive) | 1.01 (inactive) | 1.01 (inactive) | 1.02 (inactive) | 1.01 (inactive) | 1.07 (inactive)
CCN(CC)CCNc1ccc(CO)c2sc3ccccc3c(=O)c12 [Hycanthone] (20 µM) | 1.05 | 1.03 | 1.03 | 0.939 | 0.979 (inactive) | 0.791 (active) | 0.917 (inactive) | 1.01 (inactive) | 0.993 (inactive) | 0.967 (inactive) | 1.01 (inactive) | 0.917 (inactive)
OC[C@@H](O)[C@@H](O)[C@H](O)[C@@H](O)CO [Sorbitol] (50 µM) | 1.06 | 0.929 | 0.967 | 1.1 | 1.03 (inactive) | 0.988 (inactive) | 0.966 (inactive) | 0.923 (inactive) | 0.869 (inactive) | 1.1 (inactive) | 1.06 (inactive) | 0.959 (inactive)
O=P(O)(O)C(Cl)(Cl)P(=O)(O)O [Clodronate disodium] (20 µM) | 0.99 | 1.03 | 1.02 | 1.09 | 1.02 (inactive) | 0.973 (inactive) | 0.999 (inactive) | 1.02 (inactive) | 1.02 (inactive) | 1.03 (inactive) | 1 (inactive) | 0.981 (inactive)
N[C@@H](Cc1ccc(O)c(O)c1)C(=O)O [Levodopa] (20 µM) | 1.09 | 0.977 | 0.989 | 0.94 | 1.05 (inactive) | 1.03 (inactive) | 1.03 (inactive) | 1 (inactive) | 1.02 (inactive) | 0.975 (inactive) | 0.997 (inactive) | 1.04 (inactive)
